PTHR1 ag = PTHR1 (human) receptor agonism; HEK293 GP2 PTHR1 cells, GloSensor cAMP luminescence, 1 h; Q03431; hit rate 0.075% among 410,000; Potency, µM (doses to about 115 µM), most hits filed as activators; further: nearly all actives have a fitted effect of over 55% in size
Target sequence (Q03431 whole entry, looked up): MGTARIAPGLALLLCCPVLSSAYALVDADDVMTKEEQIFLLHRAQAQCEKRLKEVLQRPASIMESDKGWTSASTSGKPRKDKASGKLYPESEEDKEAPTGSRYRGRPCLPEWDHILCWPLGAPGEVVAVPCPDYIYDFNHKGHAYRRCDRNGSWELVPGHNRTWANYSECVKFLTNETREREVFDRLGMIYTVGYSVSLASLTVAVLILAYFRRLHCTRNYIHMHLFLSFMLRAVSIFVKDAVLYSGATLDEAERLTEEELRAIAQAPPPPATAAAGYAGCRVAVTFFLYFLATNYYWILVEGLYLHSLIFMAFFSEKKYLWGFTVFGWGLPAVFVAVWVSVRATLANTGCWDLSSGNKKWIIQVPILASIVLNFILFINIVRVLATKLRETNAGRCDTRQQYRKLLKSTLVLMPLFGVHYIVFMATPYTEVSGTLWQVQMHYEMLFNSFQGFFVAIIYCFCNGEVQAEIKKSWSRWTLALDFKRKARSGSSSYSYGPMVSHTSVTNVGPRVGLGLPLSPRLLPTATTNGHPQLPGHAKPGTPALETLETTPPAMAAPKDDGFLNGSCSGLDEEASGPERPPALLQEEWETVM
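HEK-293-derived GP2 cells expressing PTHR1 and a GloSensor cAMP reporter, 3,000/well, plated overnight, given luciferin plus IBMX (each 0.5 mM as added) for 1 h at 37 °C, then compound for 1 h at 37 °C. Luminescence was read after 15 min at room temperature.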
aSyn rescue = inhibitors of alpha-synuclein toxicity in yeast; Yeast expressing alpha-synuclein, growth rescue, BacTiter-Glo, 24 h; Potency, µM (highest dose often 46.1 µM), usual class: activators; hit rate 0.14% among 370,000; further: nearly all actives have a fitted effect of over 65% in size
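Rescue of yeast growth: cells expressing toxic alpha-synuclein, induced in galactose at OD600 0.02, incubated with compound 24 h at 30 C. ATP luminescence quantified growth; inhibitors of toxicity appear as activators.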
TDP-43 yeast inh = inhibitors of TDP-43 toxicity in yeast. TDP-43 expressing yeast growth rescue, BacTiter-Glo, 24 h. Potency, µM (highest dose often 46.1 µM), usual class: activators. hit rate 1.8% among 410,000; further: nearly all actives have a fitted effect of over 50% in size
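Yeast expressing TDP-43 (pregrown in raffinose, seeded at OD600=0.02 in galactose medium) exposed to compounds 24 hr at 30 deg C. Growth read by BacTiter-Glo luminescence; rescue of toxicity appears as increased signal.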
FUS suppressor = FUS proteinopathy suppression in yeast. S. cerevisiae FUS-expressing, growth rescue, OD600, 24 h. Potency, µM (doses to about 76.6 µM), actives largely listed as activators. hit rate 0.24% among 390,000. AID 1347120; further: nearly all actives have a fitted effect of over 55% in size
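FUS-expressing yeast, raffinose-pregrown, induced in 2% galactose minimal medium at OD 0.005; compounds in a dilution series, 24hr at 30C. Growth restoration read as absorbance at 600 nm. CP55940 positive control, DMSO negative.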
LDHA block = LDHA (human) enzyme inhibition | P00338 | purified LDHA, NADH/diaphorase-resazurin fluorescence; active compounds read low | activity change, % (values are at about 110 or 230 µM) | hit rate 0.15% among 480,000 | AID 1347041; in the data active means activity change below about -30%; inconclusive means mostly about -25% to -30%
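Enzyme activity of human lactate dehydrogenase 5 (2 nM; 0.06 mM NADH, 0.2 mM pyruvate, 5 min, RT) is measured via a resazurin/diaphorase fluorescence readout of residual NADH.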
Abeta yeast res = A-beta toxicity reversal in yeast. yeast expressing A-beta42, growth rescue, OD600, 48 h; response scale: 0% DMSO, 100% iron-clioquinol control. hit rate 0.063% among 410,000. Potency, µM (top dose mostly 46.1 µM), most hits filed as activators. AID 1347071; further: nearly all actives have a fitted effect of over 55% in size
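Yeast A-beta toxicity model in growth medium with pinned compounds, 48 h at 30 C; growth read as absorbance at 600 nm. Normalized to FeCl3/clioquinol equimolar mix (positive) and DMSO (negative).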
Numbers stand for hits; i = inactive; ? = inconclusive; nt = no result shown; [ ] = dose if it differs, or a comment. Compounds with a hit are over-represented: about 1.9% of the library has one in this group of screens. Unless noted, the call rests on the fitted dose curve; in most records, active means well fitted curve in the direction sought with a large enough effect; inconclusive means small, poorly fitted or top-dose-only effect, or another doubt; inactive means no such curve, though single readings can be large; an effect the other way counts as inactive or inconclusive.

SMILES | PTHR1 ag | aSyn rescue | TDP-43 yeast inh | FUS suppressor | LDHA block | Abeta yeast res
CCCn1cc(SCC(=O)Nc2cccc(C)c2)c2ccccc21 | nt | nt | nt | nt | i | nt
Cc1cc2nc3c(nc2cc1C)C1(C(=O)O)CCC3(C)C1(C)C (stereo not given) | i | i | 20µM | i | i | i
O=C(CSCc1ccccc1)Nc1cccc(F)c1 | i | i | 6.3µM | i | i | i
O=C(NCCCNC(=O)c1ccccc1F)c1cc2ccccc2[nH]1 | nt | nt | nt | nt | i | nt
O=C(CSc1nc(Nc2ccccc2)c2ccccc2n1)c1ccc(Cl)cc1 | i | nt | i | i | i | i
COc1cccc(OC)c1C(=O)Oc1ccc2c(c1)O/C(=C\c1cccs1)C2=O | nt | nt | nt | nt | i | nt
Cc1ccccc1C(=O)c1c[nH]c(C(=O)N2CCN(c3ccccc3F)CC2)c1 | i | i | 25.1µM | i | i | i
CC(=O)C1=C(C)NC(SCC(=O)c2cc(Cl)ccc2Cl)=C(C#N)C1c1ccco1 (stereo not given) | i | i | i | 25.1µM | i | i
O=C(COc1ccccc1Cl)N1CCc2ccccc2C1 | i | i | 12.6µM | i | i | i
COc1cc(/C=C/c2nc(-c3ccccc3O)n[nH]2)cc(OC)c1OC | i | i | 15.8µM | nt | i | i
CCn1c(=O)c2cc(C(=O)NC3CCCCCC3)sc2c2ccccc21 | i | nt | 15.8µM | i | i | i
CCOc1ccc(NC(=O)CN(C)Cc2cc(=O)n3c(-c4ccccc4)csc3n2)cc1OCC | i | i | i | 17.8µM | i | i
CC1CC(C)CN(C(=O)c2cc3cc(Br)cc(Br)c3o2)C1 (stereo not given) | i | i | 32µM | i | i | i
Cc1cccnc1NC(=O)c1cccc(S(=O)(=O)N2CCCc3ccccc32)c1 | i | i | i | i | i | i
CC(C)(C)c1ccc2[nH]c(C(C)(C)C)c(C=O)c2c1 | nt | nt | nt | nt | i | nt
COc1cccc(N/C=C/C(=O)c2ccc(OC)c(OC)c2)c1 | i | ? | i | i | i | i
COc1ccc(N2CCN(C(=O)c3cn(C4CCCC4)c(=O)c4c3c3ccccc3n4C)CC2)cc1 | i | i | 20µM | ? | i | i
Cc1ccsc1/C=N/NC(=O)CSCc1ccc(Cl)cc1 | i | ? | 14µM | i | i | i
Cc1ccc(NC(=O)Cn2nnc(C(=O)Nc3ccc(C)c(C)c3)c2N)cc1 | i | i | i | 22.4µM | i | i
Cc1ccc(/C(N)=N/OC(=O)Cc2cccc3ccccc23)cc1 | i | i | 14µM | i | i | i
Fc1ccc(Br)cc1C1C=C(c2cccnc2)Nc2ncnn21 (stereo not given) | i | i | 25.1µM | i | i | i
CCOc1ccc(C2(c3ccccc3OC)CCCC2)cc1 | nt | nt | nt | nt | i | nt
Cn1cc(CNC(=O)c2cc(COc3ccc4c(c3)CCCC4)on2)cn1 | i | i | ? | nt | i | i
O=C(CSc1nc2cc(Cl)ccc2s1)NCC1CCCO1 (stereo not given) | i | i | 20µM | i | i | i
O=C(NCc1ccco1)c1ccc2c(c1)N(Cc1ccccc1)C(=O)c1ccccc1S2 | ? | nt | i | 32µM | i | i
SMILES | PTHR1 ag | aSyn rescue | TDP-43 yeast inh | FUS suppressor | LDHA block | Abeta yeast res
Cc1ccc(CN2CCCN(C(=O)c3nn(C)c(=O)c4ccccc34)CC2)cc1 | nt | nt | nt | nt | i | nt
O=C1CSC2(C(=O)Nc3ccccc32)N1c1ccc(Cl)c(Cl)c1 (stereo not given) | nt | nt | nt | nt | i | nt
Cc1ccc2ccc(C(Nc3ccccc3)c3ccccc3)c(O)c2n1 (stereo not given) | i | ? | ? | i | i | ?
O=c1cc(-c2ccccc2Cl)oc2ccc([N+](=O)[O-])c(O)c12 | i | i | i | i | i | i
O=C(NCc1ccccc1F)c1ccc2c(c1)OCCO2 | i | i | 14.1µM | i | i | ?
O=[N+]([O-])c1ccc(Sc2ccncn2)c([N+](=O)[O-])c1 | i | i | 35µM | i | i | i
Nc1ncnc(Oc2cccc(C(F)(F)F)c2)c1[N+](=O)[O-] | i | i | 13µM | i | i | i
O=C(Oc1ccc(/C=N/O)cc1)c1ccccc1 | i | i | 11µM | i | i | i
COc1ccc(/C=C/c2nc(C#N)c(NCc3ccco3)o2)cc1OC | nt | nt | nt | nt | i | nt
COc1cc(-c2nc(C(=O)NCC3CCCO3)cc3c2[nH]c2ccccc23)cc(OC)c1OC (stereo not given) | i | ? | 28.2µM | ? | i | i

Assay outcomes from PubChem.
